Experimental data published in PubChem BioAssay (Tox21).
Inconclusive results are not listed. Calls of active or inactive are those of the source. Unless noted, calls come from the whole dose curve; as a rule, active = well fitted curve in the direction sought with a large enough effect in the repeat runs; inconclusive = weak or mixed curves; inactive = no such curve, though single readings can be large; an effect the other way counts as inactive or inconclusive.

What was measured:
[1] = qHTS assay to identify small molecule agonists of the vitamin D receptor (VDR) signaling pathway - cell viability counter screen (AID 743224); note: series mostly up to about 63 µM; % is set by controls: 0 for no effect and ±100 for the full control effect; nearly all actives have a fitted effect of over 50% in size
In short: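 Luminescence from CellTiter-Glo, read after 30 min at room temperature, reports viability of VDR-bla cells treated with compounds for 16 h at 37C in the wells used for the beta-lactamase FRET read.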

[2] = qHTS assay to identify small molecule antagonists of the vitamin D receptor (VDR) signaling pathway - cell viability counter screen (AID 743225); note: % is set by controls: 0 for no effect and ±100 for the full control effect; nearly all actives have a fitted effect of over 50% in size
In short: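 Parallel cytotoxicity test: VDR-UAS-bla HEK 293T, 3 nM (final) 1-alpha,25-dihydroxyvitamin D3 with test compound, 16 h, 37C. Endpoint is CellTiter-Glo luminescence in the same wells.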

[3] = qHTS assay to identify small molecule agonists of the NFkB signaling pathway (AID 1159509; active = well fitted curve in the direction sought with a large enough effect in the signal ratio in the repeat runs, not every such curve was filed as active; the % refers to the signal ratio; note: series mostly up to about 61 µM; % is set by controls: 0 for no effect and ±100 for the full control effect)
In short: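 NFkB-bla ME-180 cells carry a beta-lactamase reporter under an NF-kB response element. They were plated overnight, then exposed to compounds for 5 h at 37 C. Read-out is LiveBLAzer FRET after 1.5 hr at room temperature (405 nm excitation; 460/530 nm emission).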

[4] = qHTS assay to identify small molecule agonists of the NFkB signaling pathway - cell viability counter screen (AID 1159515; calls by dose curve; note: series mostly up to about 61 µM; % is set by controls: 0 for no effect and ±100 for the full control effect; nearly all actives have a fitted effect of over 55% in size)
In short: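 Luminescence from CellTiter-Glo (30 min, room temperature) gives viability, measured in the same wells as the beta-lactamase reporter read. Cells were NFkB-bla ME-180, 2,000 per well, treated 5 hr with compounds.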

[5] = qHTS assay to identify small molecule agonists of the endoplasmic reticulum stress response signaling pathway (AID 1159516; active = well fitted activation curve with a large enough effect in the signal ratio in the repeat runs, not every such curve was filed as active; the % refers to the signal ratio; note: % is set by controls: 0 for no effect and ±100 for the full control effect)
In short: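 Read-out is beta-lactamase cleavage of a FRET substrate (405 nm excitation; 460 and 530 nm emissions) in ESRE-bla HeLa cells after a 5 hr compound exposure at 37 C. Substrate incubation ran 2 hr at room temperature.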

[6] = qHTS assay to identify small molecule agonists of the endoplasmic reticulum stress response signaling pathway - cell viability counter screen (AID 1159517; calls by dose curve;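 note: HeLa cells carrying an ER stress response element beta-lactamase reporter; series mostly up to about 61 µM; % is set by controls: 0 for no effect and ±100 for the full control effect; nearly all actives have a fitted effect of over 50% in size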)
In short: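 ESRE-bla HeLa cells, 1,500 per well, seeded overnight then treated with compounds for 5 hr at 37 C. After the beta-lactamase read, viability in the same wells is measured by CellTiter-Glo luminescence after 30 min at room temperature.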

[7] = qHTS assay to identify small molecule antagonists of the retinoid-related orphan receptor gamma (ROR-gamma) signaling pathway - cell viability counter screen (AID 1159520); note: % is set by controls: 0 for no effect and ±100 for the full control effect; nearly all actives have a fitted effect of over 50% in size
In short: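 Tet-on ROR gamma CHO cells were given compounds for 2 hr, then doxycycline hyclate at 1 uM final, and incubated 16 hr at 37 C. Viability was measured as ATP content by CellTiter-Glo luminescence.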

[8] = biological target: Nuclear receptor ROR-gamma (Homo sapiens) (UniProt P51449); experiment: qHTS assay to identify small molecule antagonists of the retinoid-related orphan receptor gamma (ROR-gamma) signaling pathway (AID 1159521)
In short: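 Decreased RORE-driven luciferase luminescence indicates antagonism. Tet-on RORγ CHO cells received compound, then 1 uM final doxycycline 2 h later; signal read after 16 h incubation.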

[9] = qHTS assay to identify small molecule agonists of the AP-1 signaling pathway - cell viability counter screen (AID 1159525; calls by dose curve; note: nearly all actives have a fitted effect of over 55% in size)
In short: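 AP-1-bla ME-180 cells in Opti-MEM with 0.5% dialyzed FBS, compound exposure 5 h at 37 C in 15-point titration. Viability read in the same wells as ATP content by CellTiter-Glo luminescence, normalised to tetra-n-octylammonium bromide and DMSO controls.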

[10] = qHTS assay to identify small molecule agonists of the AP-1 signaling pathway (AID 1159526; calls by dose curve; note: % is set by controls: 0 for no effect and ±100 for the full control effect)
[11] = biological target: Retinoic acid receptor RXR-alpha (Homo sapiens) (UniProt P19793); experiment: qHTS assay to identify small molecule agonists of the RXR signaling pathway (AID 1159527; calls by dose curve; note: % is set by controls: 0 for no effect and ±100 for the full control effect; nearly all actives have a fitted effect of over 35% in size)
In short: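 16 hr incubation of compound-treated RXR-alpha-UAS-bla HEK 293T cells (2% charcoal-stripped FBS, 37 C) preceded a 2 hr room-temperature LiveBLAzer FRET substrate step and blue/green fluorescence measurement.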

[12] = qHTS assay to identify small molecule agonists of the RXR signaling pathway - cell viability counter screen (AID 1159529)
In short: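 In this parallel viability measure, GeneBLAzer RXR-alpha HEK 293T cells (2% charcoal-stripped FBS) were given a 5 hr preincubation, treated with compounds 16 hr at 37 C, and read by CellTiter-Glo luminescence.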

[13] = qHTS assay to identify small molecule antagonists of the retinoid acid receptor (RAR) signaling pathway - cell viability counter screen (AID 1159551); note: % is set by controls: 0 for no effect and ±100 for the full control effect; nearly all actives have a fitted effect of over 35% in size
In short: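 Luminescent ATP quantitation (CellTiter-Glo) gave cell viability in C3RL4 cells exposed to test chemicals for 6 h at 37 C alongside 1 uM final retinol.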

[14] = qHTS assay to identify small molecule antagonists of the retinoic acid receptor (RAR) signaling pathway (AID 1159552)
In short: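 C3RL4 RARE-luc cells, overnight plating; retinol 1 uM final added right after compound; 6 hr 37 C; luciferase read at 30 min RT.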

[15] = qHTS assay to identify small molecule agonists of the retinoic acid receptor (RAR) signaling pathway (AID 1159553); note: % is set by controls: 0 for no effect and ±100 for the full control effect
In short: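 Luminescence from a RARE-driven luciferase reporter in C3RL4 cells served as the read-out, measured after 30 min with detection reagent at room temperature. Compounds in DMSO were applied for 6 hr at 37 C following overnight seeding.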

[16] = qHTS assay to identify small molecule antagonists of the estrogen related receptor (ERR) signaling pathway - cell viability counter screen (AID 1224818)
In short: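 Multiplexed counter screen to separate cytotoxic compounds from true ERR modulators. ERR cells received DMSO-dissolved compounds after a 6 h pre-incubation, were exposed 17.5 h at 37 C, then assayed with CellTiter-Fluor fluorescence.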

[17] = qHTS assay to identify small molecule antagonists of the estrogen related receptor (ERR) signaling pathway (AID 1224819)
In short: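 Seed ERR cells 2,000/well; rest 6 h at 37 C/5% CO2; pin compounds in DMSO; incubate 18 h at 37 C; add One-Glo; wait 30 min at room temperature; measure luminescence.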

[18] = qHTS assay to identify small molecule agonists of the estrogen related receptor (ERR) signaling pathway (AID 1224820); note: % is set by controls: 0 for no effect and ±100 for the full control effect
In short: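 ERR reporter cell line (from NTP), 2,000 cells/well, incubated 6 h before compound addition, then 18 h at 37 C. Luminescence measured 30 min after One-Glo reagent at room temperature.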

[19] = system: estrogen-related receptor alpha (ERRalpha) with PGC-1alpha coactivator, human; experiment: qHTS assay to identify small molecule antagonists of the estrogen related receptor signaling pathway with the pleiotropic PPARgamma coactivator (PGC) (AID 1224821; calls by dose curve)
In short: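 PGC/ERR reporter cell line, plated 6 h before compound addition, then exposed 18 h at 37 °C. Luciferase activity read by luminescence 30 min after One-Glo addition; decrease indicates antagonism.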

[20] = qHTS assay to identify small molecule antagonists of the estrogen related receptor signaling pathway with the pleiotropic PPARgamma coactivator (PGC) cell viability counter screen (AID 1224822)
In short: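 Cells: PGC/ERR, 2,000/well, 1536-well format. Pre-incubation 6 h, 37 C/5% CO2. Compound exposure 17.5 h, 37 C. Detection: CellTiter-Fluor, 30 min, fluorescence.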

Chain of Retinoic acid receptor RXR-alpha (Homo sapiens) (P19793 whole entry, looked up): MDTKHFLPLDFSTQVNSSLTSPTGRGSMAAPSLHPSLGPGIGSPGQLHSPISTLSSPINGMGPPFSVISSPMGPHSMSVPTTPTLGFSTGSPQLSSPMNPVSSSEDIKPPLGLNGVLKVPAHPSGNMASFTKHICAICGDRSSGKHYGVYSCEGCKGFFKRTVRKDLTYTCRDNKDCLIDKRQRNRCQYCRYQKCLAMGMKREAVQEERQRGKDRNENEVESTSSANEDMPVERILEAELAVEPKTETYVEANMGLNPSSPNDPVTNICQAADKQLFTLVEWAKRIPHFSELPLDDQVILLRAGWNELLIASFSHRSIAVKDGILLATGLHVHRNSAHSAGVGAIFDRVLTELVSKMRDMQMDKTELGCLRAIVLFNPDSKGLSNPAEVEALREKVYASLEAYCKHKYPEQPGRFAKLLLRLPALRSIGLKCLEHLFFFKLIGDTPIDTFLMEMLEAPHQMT

OC[C@]1(O)OC[C@@H](O)[C@H](O)[C@@H]1O
inactive: Potency [1] | Potency [2] | outcome [3] | outcome [4] | outcome [5] | outcome [6] | outcome [7] | Potency [8] | Potency [9] | outcome [10] | Potency [11] | Potency [12] | outcome [13] | Potency [14] | Potency [15]

C=C(C)CS(=O)(=O)O
inactive: Potency [2] | outcome [3] | outcome [4] | outcome [5] | outcome [6] | outcome [7] | Potency [8] | Potency [9] | outcome [10] | Potency [11] | Potency [12] | outcome [13] | Potency [14] | Potency [15]

CCCCCSCCCCC
inactive: Potency [1] | Potency [2] | outcome [3] | outcome [4] | outcome [5] | outcome [6] | outcome [7] | Potency [8] | Potency [9] | outcome [10] | Potency [11] | Potency [12] | outcome [13] | Potency [14] | Potency [15]

CCO[Si](CCC1CCC2OC2C1)(OCC)OCC (stereo unspecified)
inactive: Potency [1] | Potency [2] | outcome [3] | outcome [4] | outcome [5] | outcome [6] | outcome [7] | Potency [8] | Potency [9] | outcome [10] | Potency [11] | Potency [12] | outcome [13] | Potency [14] | Potency [15]

CC(=O)CC(C)(C)C1CCCCC1
inactive: Potency [1] | Potency [2] | outcome [3] | outcome [4] | outcome [5] | outcome [6] | outcome [7] | Potency [8] | Potency [9] | outcome [10] | Potency [11] | Potency [12] | outcome [13] | Potency [14] | Potency [15]

C1OCOCO1
inactive: Potency [1] | Potency [2] | outcome [3] | outcome [4] | outcome [5] | outcome [6] | outcome [7] | Potency [8] | Potency [9] | outcome [10] | Potency [11] | Potency [12] | outcome [13] | Potency [14] | Potency [15]

C[C@H]1C[C@@H](O)CC(C)(C)C1
inactive: Potency [1] | Potency [2] | outcome [3] | outcome [4] | outcome [5] | outcome [6] | outcome [7] | Potency [8] | Potency [9] | outcome [10] | Potency [11] | Potency [12] | outcome [13] | Potency [14] | Potency [15]

CCc1nccnc1CC
inactive: Potency [1] | Potency [2] | outcome [3] | outcome [4] | outcome [5] | outcome [6] | activity, negative = cytotoxicity [7] -7.52% [at 19 µM] | Potency [8] | viability change, negative = cytotoxic [9] -1.96% [at 15.8 µM] | outcome [10] | Potency [11] | Potency [12] | activity change, negative = cytotoxicity [13] 1.72% [at 19 µM] | activity, negative = inhibition [14] 7.06% [at 19 µM] | Potency [15]

CCCCCCCCCCCCCCCCC
inactive: Potency [1] | Potency [2] | outcome [3] | outcome [4] | outcome [5] | outcome [6] | outcome [7] | Potency [8] | Potency [9] | outcome [10] | Potency [11] | Potency [12] | outcome [13] | Potency [14] | Potency [15]

CN1CCCC1
inactive: Potency [1] | Potency [2] | outcome [3] | outcome [4] | outcome [5] | outcome [6] | outcome [7] | Potency [8] | Potency [9] | outcome [10] | Potency [11] | Potency [12] | outcome [13] | Potency [14] | Potency [15]

COC(=O)[C@@H](N)Cc1ccc(O)c(O)c1
inactive: Potency [1] | Potency [2] | outcome [3] | outcome [4] | outcome [5] | outcome [6] | outcome [7] | Potency [8] | Potency [9] | outcome [10] | Potency [11] | Potency [12] | outcome [13] | Potency [14] | outcome [16] | outcome [17] | outcome [18] | outcome [19] | outcome [20]

CCO/C([O-])=N/c1c[n+](N2CCOCC2)no1
inactive: Potency [1] | outcome [3] | outcome [4] | outcome [5] | outcome [6] | outcome [7] | Potency [8] | Potency [9] | outcome [10] | Potency [11] | Potency [12] | outcome [13] | Potency [14] | outcome [16] | outcome [17] | outcome [18] | outcome [19] | outcome [20]

O=C1CCCCCCCCCCCN1
inactive: Potency [1] | Potency [2] | outcome [3] | outcome [4] | outcome [5] | outcome [6] | outcome [7] | Potency [8] | Potency [9] | outcome [10] | Potency [11] | Potency [12] | outcome [13] | Potency [14] | Potency [15]

CC(C)CNCC(C)C
inactive: Potency [1] | Potency [2] | outcome [3] | outcome [4] | outcome [5] | outcome [6] | outcome [7] | Potency [8] | Potency [9] | outcome [10] | Potency [11] | Potency [12] | outcome [13] | Potency [14] | Potency [15]

CCOC(=O)c1cccc(N)c1
inactive: Potency [1] | Potency [2] | outcome [3] | outcome [4] | outcome [5] | outcome [6] | outcome [7] | Potency [8] | Potency [9] | outcome [10] | Potency [11] | Potency [12] | outcome [13] | Potency [14] | Potency [15]

C=CCCCCCCCCC=O
inactive: Potency [1] | Potency [2] | outcome [3] | outcome [4] | outcome [5] | outcome [6] | outcome [7] | Potency [8] | Potency [9] | outcome [10] | Potency [11] | Potency [12] | outcome [13] | Potency [14] | Potency [15]

C=CCOCC(CC)(CO)COCC=C
inactive: Potency [1] | Potency [2] | outcome [3] | outcome [4] | outcome [5] | outcome [6] | outcome [7] | Potency [8] | Potency [9] | outcome [10] | Potency [11] | Potency [12] | outcome [13] | Potency [14] | Potency [15]
